The panel holds about 79,000 compounds, 15% with a hit somewhere; the sample as a whole holds those more often. A number with no mark means an inactive call. The source made the active and inactive calls. Cut-off read from the data, not from the text of the source: active = growth inhibition above about 70%; inactive = the rest.
Assay: NCI Yeast Anticancer Drug Screen. Data for the mec2-1 strain (AID 157)
Details: S. cerevisiae mec2-1 strain, at 5.0 µM (retest, dose inferred, filed as 0.5), hits give high values
Method in brief: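 Each compound was tested on mec2-1 yeast, a strain altered in DNA damage repair or cell cycle control. Growth inhibition is reported relative to vehicle.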

| Compound | growth inhibition |
| --- | --- |
| CCOP(=O)(OCC)/C(C#N)=C/c1ccc(Oc2ccccc2)cc1 | -42% |
| CC(=O)Nc1ccc(S(=O)(=O)/N=C2\C=CC(=O)c3ccccc32)cc1 | 4% |
| CCCC#CCCOC(=O)c1cc([N+](=O)[O-])cc([N+](=O)[O-])c1 | 5% |
| COc1cccc2c1OC(c1ccc(Cl)cc1)C([N+](=O)[O-])=C2 (stereo not given) | 95% (active) |
| c1ccc(-n2c3ccccc3c3ccccc32)cc1 | 4% |
| CCOC(=O)C(NC(C)=O)[CH](c1ccccc1)[Sn]([c]1ccccc1)([c]1ccccc1)[c]1ccccc1 (stereo not given) | -7% |
| C/C(CCn1[nH]c(=O)ccc1=O)=N\Nc1ccc([N+](=O)[O-])cc1[N+](=O)[O-] | 20% |
| N#CC(O)C(Br)(Br)Br (stereo not given) | -3% |
| COc1ccc(N)c([N+](=O)[O-])c1 | 1% |
| CC(C)O[C@H]1N(C2CC(N=[N+]=[N-])C(CO)O2)C(=O)NC(=O)[C@]1(C)Br (stereo not given in full) | -6% |
| COc1ccc(C(=O)C2C(=O)C(=O)OC2C2OC(=O)C(=O)C2C(=O)c2ccc(OC)cc2)cc1 (stereo not given) | -3% |
| O=[N+]([O-])c1c(Cl)c(Cl)c(O)c(Cl)c1Cl | 44% |
| Cc1ccc(C)c(NC(=O)CCC(=O)CC(=O)c2ccncc2)c1 | 3% |
| CC(C)CCCC(C)C1CCC2C3CC=C4CC(OC(=O)Nc5ccc(S(=O)(=O)c6ccc(F)cc6)cc5)CCC4(C)C3CCC12C (stereo not given) | 1% |
| COc1ccc(/C=C(/NC(=O)c2ccccc2)C(=O)Nc2ccccc2)cc1OC | -7% |
| C=C(Br)CN(CC(=C)Br)C(C)=O | 17% |
| CCN(C(C)=O)c1ccc2c(c1)Cc1ccccc1-2 | -3% |
| NN(c1ccccc1)c1cccc2ccccc12 | -1% |
| C#CCN1CCN(C(=S)N/N=C(\C)c2ccccn2)CC1 | 19% |
| CC(C)OC(=O)C1C=CCc2c(O)ccc(O)c21 (stereo not given) | 15% |

| Compound | growth inhibition |
| --- | --- |
| CC(=O)C1C(=O)C=C(C)OC1=O (stereo not given) | 8% |
| CCOC(=O)c1[nH]n(-c2ccccc2)c(=O)c1/C=N/C(=S)N=Nc1c(O)[nH]c2ccccc12 | -21% |
| N#Cc1c(Cl)nnc(-c2ccccc2)c1-c1ccccc1 | 8% |
| CC(=O)Oc1c(O)c2ccccc2c2ccccc12 | -5% |
| Cc1cccnc1NC(=S)Nc1ccccc1Cl | 12% |
| CCOC(=O)/C(=C\c1cccc(OC)c1)C(C)=O | -5% |
| c1ccc(C(c2ccccc2)c2ccc3ccccc3n2)cc1 | -2% |
| O=c1cc(CSc2ccc(Cl)cc2)occ1O | -2% |
| COc1cc(NCCCCCNC2CCCCC2)c2ncccc2c1 | -4% |
| CC(=O)OCc1ccc([N+](=O)[O-])o1 | -7% |
| O=C(O)Cc1cccc2cc3c(ccc4ccccc43)cc12 | 8% |
| Cc1cccc(N2C(=O)c3ccccc3C2(c2ccccc2)N2CCCCC2)c1 (stereo not given) | 0% |
| O=C(/C=C/c1ccccc1)CCN1CCOCC1 | 26% |
| C=CCCCCCCCCC(=O)CCCCCCCCC=C | -2% |
| Cc1ccc(O)c(C(C)c2ccccc2)c1 (stereo not given) | -20% |
| COC(=O)c1nc(N)nc(C(=O)OC)c1C(=O)c1ccccc1 | 22% |
| Cc1ccc(S(=O)(=O)Oc2ccc(C(C)(C)C)cc2Cl)cc1 | -22% |
| CCCCCCCCCCCCCCC[N+]1(CC)CCCCC1 | 97% (active) |
| CC12CCC(=O)C=C1C=CC1C2CCC2(C)C1CCC21CCC(=O)O1 (stereo not given) | 5% |
| CC(C)N(C(=O)C12C3C4C1C1C2C3C41I)C(C)C (stereo not given) | -28% |

Same assay, conditions: S. cerevisiae mec2-1 strain, at 50.0 µM (retest, dose inferred, filed as 5.0), hits give high values

| Compound | growth inhibition |
| --- | --- |
| CCOP(=O)(OCC)/C(C#N)=C/c1ccc(Oc2ccccc2)cc1 | 98% (active) |
| CC(=O)Nc1ccc(S(=O)(=O)/N=C2\C=CC(=O)c3ccccc32)cc1 | 24% |
| CCCC#CCCOC(=O)c1cc([N+](=O)[O-])cc([N+](=O)[O-])c1 | 99% (active) |
| COc1cccc2c1OC(c1ccc(Cl)cc1)C([N+](=O)[O-])=C2 (stereo not given) | 95% (active) |
| c1ccc(-n2c3ccccc3c3ccccc32)cc1 | 3% |
| CCOC(=O)C(NC(C)=O)[CH](c1ccccc1)[Sn]([c]1ccccc1)([c]1ccccc1)[c]1ccccc1 (stereo not given) | 96% (active) |
| C/C(CCn1[nH]c(=O)ccc1=O)=N\Nc1ccc([N+](=O)[O-])cc1[N+](=O)[O-] | 98% (active) |
| N#CC(O)C(Br)(Br)Br (stereo not given) | 38% |
| COc1ccc(N)c([N+](=O)[O-])c1 | 23% |
| CC(C)O[C@H]1N(C2CC(N=[N+]=[N-])C(CO)O2)C(=O)NC(=O)[C@]1(C)Br (stereo not given in full) | 57% |
| COc1ccc(C(=O)C2C(=O)C(=O)OC2C2OC(=O)C(=O)C2C(=O)c2ccc(OC)cc2)cc1 (stereo not given) | -3% |
| O=[N+]([O-])c1c(Cl)c(Cl)c(O)c(Cl)c1Cl | 83% (active) |
| Cc1ccc(C)c(NC(=O)CCC(=O)CC(=O)c2ccncc2)c1 | 4% |
| CC(C)CCCC(C)C1CCC2C3CC=C4CC(OC(=O)Nc5ccc(S(=O)(=O)c6ccc(F)cc6)cc5)CCC4(C)C3CCC12C (stereo not given) | 4% |
| COc1ccc(/C=C(/NC(=O)c2ccccc2)C(=O)Nc2ccccc2)cc1OC | -12% |
| C=C(Br)CN(CC(=C)Br)C(C)=O | 14% |
| CCN(C(C)=O)c1ccc2c(c1)Cc1ccccc1-2 | 97% (active) |
| NN(c1ccccc1)c1cccc2ccccc12 | 97% (active) |
| C#CCN1CCN(C(=S)N/N=C(\C)c2ccccn2)CC1 | 100% (active) |
| CC(C)OC(=O)C1C=CCc2c(O)ccc(O)c21 (stereo not given) | 24% |

| Compound | growth inhibition |
| --- | --- |
| CC(=O)C1C(=O)C=C(C)OC1=O (stereo not given) | 18% |
| CCOC(=O)c1[nH]n(-c2ccccc2)c(=O)c1/C=N/C(=S)N=Nc1c(O)[nH]c2ccccc12 | -17% |
| N#Cc1c(Cl)nnc(-c2ccccc2)c1-c1ccccc1 | 84% (active) |
| CC(=O)Oc1c(O)c2ccccc2c2ccccc12 | 97% (active) |
| Cc1cccnc1NC(=S)Nc1ccccc1Cl | 99% (active) |
| CCOC(=O)/C(=C\c1cccc(OC)c1)C(C)=O | 96% (active) |
| c1ccc(C(c2ccccc2)c2ccc3ccccc3n2)cc1 | 71% (active) |
| O=c1cc(CSc2ccc(Cl)cc2)occ1O | 17% |
| COc1cc(NCCCCCNC2CCCCC2)c2ncccc2c1 | 17% |
| CC(=O)OCc1ccc([N+](=O)[O-])o1 | 22% |
| O=C(O)Cc1cccc2cc3c(ccc4ccccc43)cc12 | 32% |
| Cc1cccc(N2C(=O)c3ccccc3C2(c2ccccc2)N2CCCCC2)c1 (stereo not given) | -1% |
| O=C(/C=C/c1ccccc1)CCN1CCOCC1 | 99% (active) |
| C=CCCCCCCCCC(=O)CCCCCCCCC=C | 3% |
| Cc1ccc(O)c(C(C)c2ccccc2)c1 (stereo not given) | 99% (active) |
| COC(=O)c1nc(N)nc(C(=O)OC)c1C(=O)c1ccccc1 | -5% |
| Cc1ccc(S(=O)(=O)Oc2ccc(C(C)(C)C)cc2Cl)cc1 | -25% |
| CCCCCCCCCCCCCCC[N+]1(CC)CCCCC1 | 99% (active) |
| CC12CCC(=O)C=C1C=CC1C2CCC2(C)C1CCC21CCC(=O)O1 (stereo not given) | 99% (active) |
| CC(C)N(C(=O)C12C3C4C1C1C2C3C41I)C(C)C (stereo not given) | 19% |
